# A number with no mark means an inactive call.
# What was measured:
# Assay in all cases: log2 ratio of Biotin-Ahx-Ub-VS probe labelling (fragment/DMSO); higher = less target engagement (more negative = stronger competition), active = hit call of the paper (q ≤ 0.05, log2 ratio ≤ -1)
# Settings in all cases: compound concentration: 200 uM; treatment time: 3 h
# USP19 = biological target: T1, USP19 (UniProt O94966)
# T1 sequence (whole entry): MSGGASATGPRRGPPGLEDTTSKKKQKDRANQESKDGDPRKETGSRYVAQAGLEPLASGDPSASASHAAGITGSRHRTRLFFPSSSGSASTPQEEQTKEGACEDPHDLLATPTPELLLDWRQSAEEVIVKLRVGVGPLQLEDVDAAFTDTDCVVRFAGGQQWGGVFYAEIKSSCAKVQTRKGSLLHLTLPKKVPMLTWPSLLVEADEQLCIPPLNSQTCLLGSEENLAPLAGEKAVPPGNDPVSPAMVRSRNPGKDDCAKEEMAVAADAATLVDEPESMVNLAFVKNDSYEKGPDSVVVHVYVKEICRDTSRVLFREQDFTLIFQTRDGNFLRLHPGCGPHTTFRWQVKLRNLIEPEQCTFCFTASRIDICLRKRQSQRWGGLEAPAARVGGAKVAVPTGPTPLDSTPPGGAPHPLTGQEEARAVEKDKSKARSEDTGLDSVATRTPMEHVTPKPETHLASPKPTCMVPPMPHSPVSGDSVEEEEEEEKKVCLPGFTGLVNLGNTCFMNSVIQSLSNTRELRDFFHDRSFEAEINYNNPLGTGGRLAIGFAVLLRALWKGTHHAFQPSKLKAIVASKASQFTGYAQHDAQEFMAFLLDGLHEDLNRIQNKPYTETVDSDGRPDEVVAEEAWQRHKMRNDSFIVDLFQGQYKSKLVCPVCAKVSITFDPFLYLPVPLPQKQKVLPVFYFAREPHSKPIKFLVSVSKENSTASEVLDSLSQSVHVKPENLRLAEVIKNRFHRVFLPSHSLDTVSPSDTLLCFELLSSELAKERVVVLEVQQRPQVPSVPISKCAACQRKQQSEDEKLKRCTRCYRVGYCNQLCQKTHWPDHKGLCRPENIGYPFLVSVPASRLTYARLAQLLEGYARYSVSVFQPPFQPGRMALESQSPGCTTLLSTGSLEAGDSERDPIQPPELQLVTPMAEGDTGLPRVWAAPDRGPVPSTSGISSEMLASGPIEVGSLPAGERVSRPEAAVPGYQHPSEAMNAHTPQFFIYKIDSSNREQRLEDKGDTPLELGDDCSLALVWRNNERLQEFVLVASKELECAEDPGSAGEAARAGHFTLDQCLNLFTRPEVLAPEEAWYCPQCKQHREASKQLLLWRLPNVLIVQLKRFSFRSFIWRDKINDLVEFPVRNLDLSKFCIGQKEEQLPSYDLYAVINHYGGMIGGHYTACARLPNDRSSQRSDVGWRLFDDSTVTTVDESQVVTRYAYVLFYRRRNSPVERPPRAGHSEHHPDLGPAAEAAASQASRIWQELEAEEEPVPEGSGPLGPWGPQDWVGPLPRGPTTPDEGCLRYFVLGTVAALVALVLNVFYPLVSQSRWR
# How it was run: (§1)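 HEK293T lysate, 495 µg per sample in Tris/CHAPS/IGEPAL buffer with protease inhibitors, was treated in triplicate with fragment at 200 µM or vehicle for 3 h and then with Biotin-Ahx-Ub-VS at 0.5 µM final for 1 h. Labelled DUBs were NeutrAvidin-enriched, digested with LysC and trypsin, and run by diaPASEF LC-MS/MS. Spectronaut label-free quantities were global-median-normalised, and values are average log2 fragment/vehicle ratios by unpaired t-test on proteins with ≥2 unique peptides.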
# USP22 = biological target: T2, USP22 (UniProt Q9UPT9)
# T2 sequence (whole entry): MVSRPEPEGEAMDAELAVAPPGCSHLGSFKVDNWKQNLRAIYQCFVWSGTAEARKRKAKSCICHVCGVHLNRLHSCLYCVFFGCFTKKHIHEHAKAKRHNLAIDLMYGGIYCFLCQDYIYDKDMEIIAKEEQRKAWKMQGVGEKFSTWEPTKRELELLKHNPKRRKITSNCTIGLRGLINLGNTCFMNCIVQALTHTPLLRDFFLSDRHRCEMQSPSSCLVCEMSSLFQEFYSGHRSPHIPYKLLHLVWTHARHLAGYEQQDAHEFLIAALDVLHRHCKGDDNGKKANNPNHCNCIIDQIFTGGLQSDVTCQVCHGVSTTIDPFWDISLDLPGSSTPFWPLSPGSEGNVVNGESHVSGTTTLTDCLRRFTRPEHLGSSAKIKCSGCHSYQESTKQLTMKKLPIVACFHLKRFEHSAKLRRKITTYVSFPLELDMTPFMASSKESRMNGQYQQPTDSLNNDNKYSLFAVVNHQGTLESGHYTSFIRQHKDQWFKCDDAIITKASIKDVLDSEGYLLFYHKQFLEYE
# How it was run: as §1
# USP24 = USP24 (UniProt Q9UPU5)
# Chain of USP24 (Q9UPU5 whole entry): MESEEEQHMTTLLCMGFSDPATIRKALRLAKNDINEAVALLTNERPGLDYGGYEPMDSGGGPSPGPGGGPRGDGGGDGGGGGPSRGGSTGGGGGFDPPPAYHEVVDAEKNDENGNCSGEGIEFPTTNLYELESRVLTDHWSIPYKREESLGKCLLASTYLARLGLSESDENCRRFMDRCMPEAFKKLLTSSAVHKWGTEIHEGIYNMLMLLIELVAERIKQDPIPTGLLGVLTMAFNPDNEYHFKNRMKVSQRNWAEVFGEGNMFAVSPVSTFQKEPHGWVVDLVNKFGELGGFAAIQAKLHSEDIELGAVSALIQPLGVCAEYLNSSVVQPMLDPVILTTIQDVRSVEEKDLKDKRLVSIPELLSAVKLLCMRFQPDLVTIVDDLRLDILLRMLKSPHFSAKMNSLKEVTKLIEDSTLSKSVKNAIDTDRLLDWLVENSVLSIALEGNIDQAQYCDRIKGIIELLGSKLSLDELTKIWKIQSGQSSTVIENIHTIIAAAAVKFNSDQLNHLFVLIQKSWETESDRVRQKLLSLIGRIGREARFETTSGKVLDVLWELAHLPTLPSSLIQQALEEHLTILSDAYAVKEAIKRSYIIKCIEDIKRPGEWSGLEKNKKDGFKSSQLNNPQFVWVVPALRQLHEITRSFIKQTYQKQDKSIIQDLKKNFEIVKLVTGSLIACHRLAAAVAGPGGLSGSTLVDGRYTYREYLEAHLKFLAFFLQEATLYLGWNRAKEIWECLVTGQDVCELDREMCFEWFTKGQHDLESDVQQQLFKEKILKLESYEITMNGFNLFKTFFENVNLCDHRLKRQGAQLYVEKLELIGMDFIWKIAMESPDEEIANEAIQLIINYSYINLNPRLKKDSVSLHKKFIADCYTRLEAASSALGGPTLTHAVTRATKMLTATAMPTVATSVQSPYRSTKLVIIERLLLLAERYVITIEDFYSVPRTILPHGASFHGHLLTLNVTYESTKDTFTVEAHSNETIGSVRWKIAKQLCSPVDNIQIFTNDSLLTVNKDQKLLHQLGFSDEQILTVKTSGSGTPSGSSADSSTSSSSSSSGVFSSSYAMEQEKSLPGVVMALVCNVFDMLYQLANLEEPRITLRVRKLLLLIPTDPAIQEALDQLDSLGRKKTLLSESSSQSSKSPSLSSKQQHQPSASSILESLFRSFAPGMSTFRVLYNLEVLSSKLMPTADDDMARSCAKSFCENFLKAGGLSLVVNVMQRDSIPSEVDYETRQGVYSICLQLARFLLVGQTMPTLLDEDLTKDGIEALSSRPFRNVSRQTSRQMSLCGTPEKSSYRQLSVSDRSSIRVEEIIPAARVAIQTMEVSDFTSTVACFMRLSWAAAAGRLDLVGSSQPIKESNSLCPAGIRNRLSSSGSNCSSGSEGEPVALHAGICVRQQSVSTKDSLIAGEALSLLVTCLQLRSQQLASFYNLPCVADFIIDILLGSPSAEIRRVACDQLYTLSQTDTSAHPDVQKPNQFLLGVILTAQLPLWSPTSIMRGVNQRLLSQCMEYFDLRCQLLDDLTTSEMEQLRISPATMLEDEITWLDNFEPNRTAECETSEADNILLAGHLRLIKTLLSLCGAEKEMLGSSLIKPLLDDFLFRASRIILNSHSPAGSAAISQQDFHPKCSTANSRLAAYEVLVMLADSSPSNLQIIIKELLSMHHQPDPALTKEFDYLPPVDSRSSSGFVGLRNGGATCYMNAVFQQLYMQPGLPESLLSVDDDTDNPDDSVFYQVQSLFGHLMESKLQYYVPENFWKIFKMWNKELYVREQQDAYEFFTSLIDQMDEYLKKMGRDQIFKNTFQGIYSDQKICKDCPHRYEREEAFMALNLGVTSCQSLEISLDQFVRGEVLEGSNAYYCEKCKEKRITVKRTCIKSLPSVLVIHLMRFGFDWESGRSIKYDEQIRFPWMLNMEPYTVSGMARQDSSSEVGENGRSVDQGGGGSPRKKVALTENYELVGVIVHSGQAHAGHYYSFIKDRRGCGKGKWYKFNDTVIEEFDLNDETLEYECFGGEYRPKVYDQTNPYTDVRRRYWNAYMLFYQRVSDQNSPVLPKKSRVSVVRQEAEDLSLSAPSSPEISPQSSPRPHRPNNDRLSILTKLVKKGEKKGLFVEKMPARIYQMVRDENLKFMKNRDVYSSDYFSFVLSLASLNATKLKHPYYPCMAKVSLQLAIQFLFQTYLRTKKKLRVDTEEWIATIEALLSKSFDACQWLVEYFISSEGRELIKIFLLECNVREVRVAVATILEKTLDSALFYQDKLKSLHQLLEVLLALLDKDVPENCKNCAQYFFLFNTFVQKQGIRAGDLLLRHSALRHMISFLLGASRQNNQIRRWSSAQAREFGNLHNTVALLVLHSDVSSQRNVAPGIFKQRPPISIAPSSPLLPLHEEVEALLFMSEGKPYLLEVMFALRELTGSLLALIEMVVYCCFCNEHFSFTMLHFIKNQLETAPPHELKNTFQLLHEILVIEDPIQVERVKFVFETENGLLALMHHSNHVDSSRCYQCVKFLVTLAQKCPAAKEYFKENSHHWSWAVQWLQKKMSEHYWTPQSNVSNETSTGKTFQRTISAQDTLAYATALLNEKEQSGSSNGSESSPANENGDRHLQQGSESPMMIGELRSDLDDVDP
# How it was run: as §1
# USP25 = biological target: T3, USP25 (UniProt Q9UHP3)
# T3 sequence (whole entry): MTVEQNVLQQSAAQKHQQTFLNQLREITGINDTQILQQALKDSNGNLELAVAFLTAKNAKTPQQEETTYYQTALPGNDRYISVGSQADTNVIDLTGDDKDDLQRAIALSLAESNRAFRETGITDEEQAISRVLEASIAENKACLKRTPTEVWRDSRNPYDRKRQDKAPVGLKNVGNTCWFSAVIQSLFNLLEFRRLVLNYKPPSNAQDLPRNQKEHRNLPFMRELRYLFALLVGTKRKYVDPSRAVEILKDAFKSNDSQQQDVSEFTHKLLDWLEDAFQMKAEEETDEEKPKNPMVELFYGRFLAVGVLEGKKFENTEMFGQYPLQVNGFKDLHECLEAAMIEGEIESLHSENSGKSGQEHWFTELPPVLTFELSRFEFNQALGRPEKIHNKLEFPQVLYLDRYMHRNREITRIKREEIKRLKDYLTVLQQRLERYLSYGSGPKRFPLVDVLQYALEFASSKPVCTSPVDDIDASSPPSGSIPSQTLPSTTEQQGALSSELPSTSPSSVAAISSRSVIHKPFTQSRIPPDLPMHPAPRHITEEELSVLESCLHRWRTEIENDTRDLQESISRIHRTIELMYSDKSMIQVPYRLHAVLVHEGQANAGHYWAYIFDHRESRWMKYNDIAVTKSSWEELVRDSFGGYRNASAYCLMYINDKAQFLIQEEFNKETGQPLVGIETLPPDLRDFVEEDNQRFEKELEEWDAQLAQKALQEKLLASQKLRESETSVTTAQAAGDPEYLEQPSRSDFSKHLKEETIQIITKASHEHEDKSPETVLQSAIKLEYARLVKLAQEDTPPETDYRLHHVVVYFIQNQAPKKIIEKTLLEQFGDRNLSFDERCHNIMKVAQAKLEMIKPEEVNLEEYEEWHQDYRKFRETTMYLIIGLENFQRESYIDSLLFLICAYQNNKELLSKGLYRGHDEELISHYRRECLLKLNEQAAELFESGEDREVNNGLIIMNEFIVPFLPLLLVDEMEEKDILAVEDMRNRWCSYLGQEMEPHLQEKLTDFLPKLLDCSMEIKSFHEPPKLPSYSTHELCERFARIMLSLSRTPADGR
# How it was run: as §1
# USP28 = biological target: T4, USP28 (UniProt Q96RU2)
# T4 sequence (whole entry): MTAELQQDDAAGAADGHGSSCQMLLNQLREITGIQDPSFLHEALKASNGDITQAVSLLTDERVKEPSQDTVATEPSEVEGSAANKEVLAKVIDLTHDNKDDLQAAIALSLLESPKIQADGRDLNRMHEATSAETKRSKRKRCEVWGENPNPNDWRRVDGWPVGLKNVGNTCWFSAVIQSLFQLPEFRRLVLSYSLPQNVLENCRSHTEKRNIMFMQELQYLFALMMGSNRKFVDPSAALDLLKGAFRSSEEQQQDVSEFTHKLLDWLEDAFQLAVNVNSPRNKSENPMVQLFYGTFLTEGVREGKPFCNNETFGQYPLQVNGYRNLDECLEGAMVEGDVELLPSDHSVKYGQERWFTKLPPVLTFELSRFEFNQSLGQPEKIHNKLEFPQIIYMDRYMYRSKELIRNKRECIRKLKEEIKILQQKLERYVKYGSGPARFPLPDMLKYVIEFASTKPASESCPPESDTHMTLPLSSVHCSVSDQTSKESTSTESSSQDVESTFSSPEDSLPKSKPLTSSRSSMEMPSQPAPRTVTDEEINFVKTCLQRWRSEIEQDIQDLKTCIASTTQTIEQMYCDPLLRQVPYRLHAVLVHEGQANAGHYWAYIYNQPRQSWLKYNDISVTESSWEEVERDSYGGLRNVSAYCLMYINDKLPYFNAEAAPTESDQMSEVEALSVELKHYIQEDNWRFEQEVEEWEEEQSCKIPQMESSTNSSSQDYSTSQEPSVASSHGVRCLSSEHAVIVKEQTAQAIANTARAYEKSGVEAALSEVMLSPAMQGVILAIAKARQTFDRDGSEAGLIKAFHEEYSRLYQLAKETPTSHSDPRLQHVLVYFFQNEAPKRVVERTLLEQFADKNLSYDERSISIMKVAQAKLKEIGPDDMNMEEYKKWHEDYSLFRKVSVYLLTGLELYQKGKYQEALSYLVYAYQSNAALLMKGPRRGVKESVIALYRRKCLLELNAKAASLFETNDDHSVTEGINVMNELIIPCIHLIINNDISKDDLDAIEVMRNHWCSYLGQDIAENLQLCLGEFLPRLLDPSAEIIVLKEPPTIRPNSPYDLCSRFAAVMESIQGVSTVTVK
# How it was run: as §1
smiles,measurement,setting,value
CN1C(=O)c2ccc(NC(=O)CCl)cc2C1=O,log2 ratio of Biotin-Ahx-Ub-VS probe labelling,USP19,-0.358
same,log2 ratio of Biotin-Ahx-Ub-VS probe labelling,USP22,0.0519
same,log2 ratio of Biotin-Ahx-Ub-VS probe labelling,USP24,-0.467
same,log2 ratio of Biotin-Ahx-Ub-VS probe labelling,USP25,-1.54 (active)
same,log2 ratio of Biotin-Ahx-Ub-VS probe labelling,USP28,-1.5 (active)

# Reference: the supplement of paper PMC11732987, “Enantioselective OTUD7B fragment discovery through chemoproteomics screening and high-throughput optimisation” (Communications Chemistry, 2025)
